Consider 20 compounds from PubChem BioAssay (Tox21).

Structures are written as SMILES. Where “and” joins values, the source holds several entries; their conditions need not be identical. Identical values can stand only once. Inconclusive results are not listed. Unmarked numbers belong to inactive results. Calls of active or inactive are those of the source. The call rests on the fitted dose curve; in most records, active means well fitted curve in the direction sought with a large enough effect in the repeat runs; inconclusive means weak or mixed curves; inactive means no such curve, though single readings can be large; an effect the other way counts as inactive or inconclusive.

Test [1] is described as follows: qHTS RealTime-Glo MT Cell Viability Assay in HEK293 cells - 16 hour (AID 1224872). Further: nearly all actives have a fitted effect of over 50% in size. Further: potency means the concentration at half of the fitted maximal effect. Summed up:
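HEK293 cells seeded with NanoLuc/prosubstrate reagent, rested 5 h at 37 C, then dosed and kept at 37 C up to 40 h. Nonlytic real-time luminescence from viable cells read at 0, 8, 16, 24, 32 and 40 h.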

Test [2] is described as follows: qHTS RealTime-Glo MT Cell Viability Assay in HepG2 cells - 8 hour (AID 1224873). Further: nearly all actives have a fitted effect of over 55% in size. Summed up:
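Real-time viability: cells seeded at 600 per well together with NanoLuc and cell-permeant prosubstrate, compounds added after 5 h incubation. Luminescence tracked at 0, 8, 16, 24, 32 and 40 h of exposure.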

Test [3] can be described thus: qHTS RealTime-Glo MT Cell Viability Assay in HEK293 cells - 40 hour (AID 1224874). Further: nearly all actives have a fitted effect of over 50% in size. Further: potency means the concentration at half of the fitted maximal effect. As to conditions: RealTime-Glo luminescence; max response: stronger effect = lower value. In outline:
(§1)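 HEK293 + NanoLuc + prosubstrate, 600 cells/well; 5 h, 37 C/5% CO2; compound 23 nL in DMSO by pintool; 37 C; luminescence read at 0, 8, 16, 24, 32 and 40 h time points.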

Test [4] is described as follows: A CellTox Green Cytotoxicity Assay to monitor cytotoxicity in HEK293 cells - 24 hour (AID 1224875). Further: nearly all actives have a fitted effect of over 45% in size. Further: potency means the concentration at half of the fitted maximal effect. Summed up:
(§2)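 Tox21 screen in HEK293: membrane-impermeant cyanine dye fluoresces on binding dead-cell DNA; compound pinned 5 h post-seeding, plates held at 37 C, signal read repeatedly through 40 h.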

Test [5] is described as follows: qHTS RealTime-Glo MT Cell Viability Assay in HepG2 cells - 32 hour (AID 1224877). Further: nearly all actives have a fitted effect of over 55% in size. Summed up: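 HepG2 cells (600/well) were dispensed with RealTime-Glo reagents, incubated 5 h at 37 °C, then treated with compounds in DMSO for up to 40 h. Nonlytic NanoLuc luminescence reflecting viable cells was read at each stated time point.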
The nature of test [6]: qHTS RealTime-Glo MT Cell Viability Assay in HEK293 cells - 0 hour (AID 1224880). Further: top concentration of the series differs between compounds; nearly all actives have a fitted effect of over 45% in size. In outline:
as §1

Test [7] is described as follows: A CellTox Green Cytotoxicity Assay to monitor cytotoxicity in HEK293 cells - 32 hour (AID 1224881). Further: nearly all actives have a fitted effect of over 40% in size. Further: potency means the concentration at half of the fitted maximal effect. Summed up: as §2
Test [8] in a line: A CellTox Green Cytotoxicity Assay to monitor cytotoxicity in HepG2 cells - 24 hour (AID 1224878). Further: nearly all actives have a fitted effect of over 45% in size. Further: potency means the concentration at half of the fitted maximal effect. Summed up:
(§3)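 Measurements at 0, 8, 16, 24, 32 and 40 h of treatment captured CellTox Green fluorescence in HepG2 cells that had been co-plated with reagent and preincubated 5 h at 37 C/5% CO2.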

Test [9] can be described thus: A CellTox Green Cytotoxicity Assay to monitor cytotoxicity in HepG2 cells - 40 hour (AID 1224879). Further: nearly all actives have a fitted effect of over 40% in size. Further: potency means the concentration at half of the fitted maximal effect. In outline:
as §3

Test [10] can be described thus: A CellTox Green Cytotoxicity Assay to monitor cytotoxicity in HepG2 cells - 16 hour (AID 1224876). Further: nearly all actives have a fitted effect of over 45% in size. Further: potency means the concentration at half of the fitted maximal effect. In outline:
as §3
On the % scale 0 is the no-effect control and ±100 the full control effect.

On to `CCOC(=O)[C@@](C)(N)Cc1ccc(O)c(O)c1`, for which the Potency result in test [1], in test [2], in [4], in test [5], in test [6] and in [7] was “inactive” in each case. For the same compound, the max response in test [3] was 0.793%.
Take `Cc1cccc(N(C)C)c1`: the Potency result in test [1], in [2], in [4], in test [5], in [8] and in test [9] was “inactive” in each case. For the same compound, the Potency entry in [6] and in test [7] was “inactive” throughout. Also, the max response in test [3] is 7.91%.
Take `CN(C)CCCN1c2ccccc2CCc2ccccc21`: the Potency result in test [1], in test [2], in test [4], in test [5] and in test [7] was “inactive” throughout. Moreover, the Potency was 54.9 µM (active) in test [3], 49 µM (active) in [8] and 54.9 µM (active) in test [9].
Turning to `OCCCc1cccnc1`, the Potency result in [1], in [2], in test [4], in test [5], in [8] and in [9] was “inactive” each time. In addition, the Potency result in test [6] and in test [7] was “inactive” throughout. Also, the max response in test [3] was -2.22%.
Consider `CC(C)(c1cc(Br)c(OCCO)c(Br)c1)c1cc(Br)c(OCCO)c(Br)c1`, for which the Potency in test [1] is 17 µM (active); in [3], 12 µM (active). Besides, the Potency entry in [2], in [4], in test [10], in [8], in test [6] and in test [7] was “inactive” each time.
Consider `CC1CCCCC1`, for which the Potency result in test [1], in test [2], in test [4], in test [5], in test [8] and in [9] was “inactive” in each case. For the same compound, the Potency entry in test [6] and in test [7] was “inactive” each time. The max response in test [3] is 5.61%.
As to `c1ccc(Nc2cccc3ccccc23)cc1`, the Potency result in [1], in test [2], in test [4], in test [10], in [6] and in [7] was “inactive” in each case. For the same compound, the max response in test [3] was -7.99%.
For `CCc1cccc(CC)c1NC(=O)C(=O)O`, the Potency entry in test [1], in test [2], in [4], in test [10], in test [9] and in test [6] was “inactive” each time. Moreover, the Potency result in test [7] was “inactive”. Also, in test [3], the max response was 9.15%.
Regarding `Cc1cc(C)c(C=O)c(C)c1`, the Potency entry in [1], in test [2], in test [4], in [10], in test [8] and in test [9] was “inactive” in each case. Further, the Potency result in test [7] was “inactive”. Moreover, the max response in test [3] is 8.02%.
For `O=S(=O)(O)CCCN1CCOCC1`, the Potency result in test [1], in test [2], in test [4], in test [5], in test [8] and in test [9] was “inactive” throughout. Also, the Potency entry in test [6] and in test [7] was “inactive” in each case. The max response in test [3] was 12.7%.
For `C/C=C/C(=O)C1=C(C)CCCC1(C)C`, the Potency result in test [1], in test [2], in test [4], in test [8], in [6] and in test [7] was “inactive” each time. The max response in test [3] is 16.6%.
Take `Nc1ccc2cc3ccc(N)cc3nc2c1`: the Potency was 6.16 µM (active) and 9.52 µM (active) in test [1]; 436 nM (active) and 2.13 µM (active) in test [3]; 43.6 µM (active) and 21.3 µM (active) in test [4]; 49 µM (active) and 21.3 µM (active) in test [10]; 49 µM (active) and 21.3 µM (active) in test [9]; 43.6 µM (active) and 21.3 µM (active) in test [7]. Besides, the Potency entry in [2] and in [6] was “inactive” throughout.
`C=CC(=C)CCC=C(C)C`: the Potency result in [1], in test [2], in test [4], in test [5], in [9] and in test [6] was “inactive” each time. In test [7], the Potency result is “inactive”. In addition, the max response in [3] was 8.59%.
Regarding `CCO[Si](C)(C)OCC`, the Potency result in test [1], in test [2], in [4], in [5], in test [8] and in test [9] was “inactive” each time. The Potency entry in test [6] and in test [7] was “inactive” each time. For the same compound, the max response in test [3] is -0.247%.
For `CC(=O)Oc1ccc(C2(c3ccc(OC(C)=O)cc3)C(=O)Nc3ccccc32)cc1`, the Potency result in [1], in test [2], in test [4], in test [10], in test [9] and in [6] was “inactive” each time. For the same compound, the Potency result in test [7] is “inactive”. Besides, the max response in test [3] is -6.95%.
Consider `CCc1c(C(=O)O)c(=O)cnn1-c1ccc(Cl)cc1`, for which the Potency result in test [1], in test [2], in test [4], in test [10], in test [9] and in test [6] was “inactive” in each case. Further, the Potency result in [7] is “inactive”. In test [3], the max response is 18.5%.
For `CCCCCCCCCCCCCCCC`, the Potency entry in test [1], in [2], in [4], in [8], in [9] and in [6] was “inactive” each time. For the same compound, in test [7], the Potency entry was “inactive”. In [3], the max response is 15.7%.
As to `CCCCN(CCCC)CCC(O)c1cc2c(Cl)cc(Cl)cc2c2cc(C(F)(F)F)ccc12` (configuration not stated), the Potency result in test [1], in [2], in test [4], in test [6] and in test [7] was “inactive” in each case. For the same compound, in test [3], the max response is -17.9%. For the same compound, the Potency in [9] is 23.9 µM (active).
`CNC(=S)NN`: the Potency result in [1], in test [2], in [4], in [10], in test [8] and in test [6] was “inactive” each time. For the same compound, in test [7], the Potency entry was “inactive”. In addition, the Potency in test [3] is 19.5 µM (active).
`CC(=O)OC1CCCCC1`: the Potency entry in [1], in [2], in test [4], in [5], in test [8] and in test [9] was “inactive” each time. Moreover, the Potency entry in test [6] and in test [7] was “inactive” in each case. Besides, in [3], the max response was -7.58%.
